# Assay results taken from PubChem BioAssay AID1851 (National Center for Advancing Translational Sciences (NCATS), 2009).
# Where “and” joins values, the source holds several entries; their conditions need not be identical. Identical values can stand only once. Out of some 16,000 compounds screened, about 4,000 (25%) were called active. Not shown: some 26% with an inconclusive outcome. Calls follow the shape of the dose curve; as a rule, active = well fitted curve in the direction sought with a large enough effect; inconclusive = small, poorly fitted or top-dose-only effect, or effect the other way; inactive = no such curve, though single readings can be large or run the other way. The list is a sample of the results. The source holds several records for some structures; these can differ, active in one and inactive in another. Peptide text beside a SMILES is read from it. * marks the point of attachment. Cbz = O=C(OCc1ccccc1)*
# Biological target: Cytochrome P450 2C9 (Homo sapiens) (UniProt P11712)
# Assay: Cytochrome panel assay with activity outcomes
# Conditions: recombinant CYP, pro-luciferin dealkylation, luminescence, p450-cyp2c9; series mostly up to 57.1 µM; activity, negative = inhibition: at the top concentration
# % is scaled to controls: 0 for no effect and ±100 for the full control effect.
# Chain of Cytochrome P450 2C9 (Homo sapiens) (P11712 whole entry, looked up): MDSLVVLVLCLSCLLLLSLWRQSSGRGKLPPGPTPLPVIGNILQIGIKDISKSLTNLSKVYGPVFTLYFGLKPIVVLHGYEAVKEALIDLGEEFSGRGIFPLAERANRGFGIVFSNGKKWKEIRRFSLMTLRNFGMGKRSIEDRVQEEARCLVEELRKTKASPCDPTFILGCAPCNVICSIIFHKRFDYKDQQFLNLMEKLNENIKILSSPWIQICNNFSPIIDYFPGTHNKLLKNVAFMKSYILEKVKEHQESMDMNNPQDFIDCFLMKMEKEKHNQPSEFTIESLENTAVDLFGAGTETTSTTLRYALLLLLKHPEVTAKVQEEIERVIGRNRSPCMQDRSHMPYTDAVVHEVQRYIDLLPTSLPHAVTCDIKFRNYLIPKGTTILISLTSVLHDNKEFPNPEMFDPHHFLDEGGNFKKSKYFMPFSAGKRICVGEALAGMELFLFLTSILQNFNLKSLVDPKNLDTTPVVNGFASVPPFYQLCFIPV
Compound,"activity, negative = inhibition",AC50
Cc1ccc(N=Nc2c(=O)[nH]n3c(C)cc(C)nc23)cc1,-17% (inactive),–
CN1CCN(c2nc(-c3cccnc3)nc3ccccc23)CC1,16.9% [at 2.29 µM] (inactive),–
Cn1cccc1C(=O)N1CCC2(CCCN(c3ccccc3)C2)CC1,–,15.8 µM (active)
O=C1c2ccccc2N[C@H](c2cc(Cl)cc(Cl)c2O)N1CCc1ccccn1,–,3.16 µM (active)
CCOC(=O)N1N=C(c2ccccc2)CC1(O)C(F)(F)F (stereo not drawn),–,10 µM (active)
CC(C)C(=O)N/N=C/c1ccc(OCc2ccccc2)cc1,-7.85% (inactive),–
O=C(O)[C@H](/C=C\c1ccccc1)c1ccccc1,-17.8% [at 11.4 µM] (inactive),–
COc1ccccc1CCn1c(=O)c(-c2ccc(F)c(F)c2)nc2cncnc21,–,6.31 µM (active)
COc1ccc2[nH]cc(CCNc3cc(-c4ccccc4C)ncn3)c2c1,-17.1% [at 2.29 µM] (inactive),–
Cc1occc1C(=O)NNC(=O)c1ccc(F)cc1,-15.1% (inactive),–
CS(=O)(=O)N1CCC2(CCN(C(=O)Nc3cccc(F)c3)CC2)CC1,-4.47% (inactive),–
CS(=O)(=O)N1CCN(c2ccc(C(=O)NC3C4CC5CC(C4)CC3C5)cc2[N+](=O)[O-])CC1 (stereo not drawn),–,12.6 µM (active)
COC(=O)c1ccccc1-c1ccc(/C=C2\C(=O)N(c3ccccc3)N=C2c2ccccc2)o1,–,5.62 µM (active)
COC(=O)CCC(NC(=O)OCc1ccccc1)C(=O)NC(CC(C)C)C(=O)OC (stereo not drawn) (Cbz-Glu(OMe)-Leu-OMe; configuration not given here),–,0.355 µM (active)
O=C(O)CN(CCOCCOCCN(CC(=O)O)CC(=O)O)CC(=O)O,6.97% (inactive),–
CC(=O)OC[C@@H]1O[C@@H](O/N=C2/C[C@@H](O)[C@@H](O)[C@@H]3[C@@H]4C(=O)N(c5cccc(Oc6ccccc6)c5)C(=O)[C@H]4CC[C@H]23)[C@H](OC(C)=O)[C@H](OC(C)=O)[C@@H]1OC(C)=O,1.66% [at 11.4 µM] (inactive),–
Cc1ccc(C)c(NC(=O)C2CC3c4ccccc4C2c2ccccc23)c1 (stereo not drawn),–,5.01 µM (active)
CN(C)c1ncc2nc(CCc3ccccc3)c(=O)n(-c3ccccc3)c2n1,–,12.6 µM (active)
NCC(=O)Nc1ccccc1,17% [at 11.4 µM] (inactive),–
COc1ccc(NC(=O)N2CCC3(CC2)CCN(S(C)(=O)=O)CC3)cc1,–,15.8 µM (active)
COc1ccc(C(=O)n2c(SC)nc3cc4c(cc32)OCCO4)cc1,–,1.41 µM (active)
CCN(CC)c1ncnc2c1sc1nc(C)cc(C)c12,–,17.8 µM (active)

Compound,"activity, negative = inhibition",AC50
CC(C)c1cccc2c([Si](C)(C)C)c3c(nc12)-c1cccc(=O)n1C3,–,2 µM (active)
O=C(N/N=C/c1cccc(OCc2ccccc2)c1)c1cccs1,–,2.51 µM (active)
Cc1nc2cnc(Oc3cccc(Cl)c3)nc2n(C[C@H]2CCCO2)c1=O,-12.1% (inactive),–
C1CCc2nnnn2CC1,-7.69% [at 25.6 µM] (inactive),–
CCN1CCCC1CNC(=O)CCNC(=O)c1cc(OC)c(OC)c(OC)c1 (stereo not drawn),2.4% (inactive),–
CC(C)(N=NC(C)(C)C(=N)N)C(=N)N,0.959% [at 11.4 µM] (inactive),–
COCCn1c(=O)c(-c2cccc(C#N)c2)nc2cnc(N3CCNCC3)nc21,–,3.98 µM (active)
Cc1ccc(S(=O)(=O)N[C@H]2COC(=O)C/C=C\[C@H](C)[C@@H](NS(=O)(=O)c3ccc(C)cc3)COC(=O)C/C=C\[C@@H]2C)cc1,-6.21% [at 11.4 µM] (inactive),–
c1ccc(Oc2cc(-c3ccccc3)ncn2)cc1,–,20 µM (active)
CSc1nc(O)c(Cc2ccccc2)c(=O)[nH]1,-25.9% (inactive),–
O=C(O)CCCSc1nc2ccccc2s1,-7.61% [at 11.4 µM] (inactive),–
c1ccc(Nc2ncnc3ccc(-c4ccoc4)cc23)cc1,1.19% [at 2.29 µM] (inactive),–
O=C(O)c1cc(=O)[nH]c(SCc2ccccc2)n1,-7.95% [at 11.4 µM] (inactive),–
COc1cc2nc(N3CCN(C(=O)c4ccco4)CC3)nc(N)c2cc1OC,–,inactive
COc1cc(OC)c2cc(-c3ccncc3)cnc2c1,-9.27% (inactive),–
Cc1cccc(NC(=O)CSc2nc(COc3ccccc3)nc3ccccc23)c1C,–,0.631 µM (active)
COc1ccc(COC(=O)N/N=C2/C[C@@H](O)[C@@H](O)[C@@H]3[C@@H]4C(=O)N(c5cccc(Oc6ccccc6)c5)C(=O)[C@H]4CC[C@@H]23)cc1,-7.36% [at 11.4 µM] (inactive),–
COC(=O)CNC(=O)/C=C/c1ccc(OC)cc1,-10.7% (inactive),–
Cc1noc(C)c1COc1cccc(C(=O)OCC(=O)N2CC(=O)Nc3ccccc32)c1,–,3.55 µM (active)
COc1ccc(NC(=O)CN2CCN(CC(=O)Nc3ccccc3Cl)CC2)cc1,–,8.91 µM (active)
Cc1cccc(C)c1OC[C@H](C)N,-2.67% [at 25.6 µM] (inactive),–
COC(=O)c1ccc(Oc2coc3cc(OCc4cnn(-c5ccccc5)c4)ccc3c2=O)cc1,28.5% (inactive),–

Compound,"activity, negative = inhibition",AC50
COC(=O)c1[nH]c(C)c(/C(O)=C2\C(=O)C(=O)N(CCN(C)C)C2c2cccs2)c1C (stereo not drawn),20% (inactive),–
O=C1CC[C@](CCc2nc3ccccc3[nH]2)(c2ccccc2)C(=O)N1,-12.8% [at 11.4 µM] (inactive),–
Cn1cccc1C(=O)N1CCC2(CCCN(Cc3ccc(C#N)cc3)C2)CC1,–,inactive
FC(F)(F)c1ccccc1-c1cncnc1Nc1ccccc1,-0.414% [at 2.29 µM] (inactive),–
O=C(c1cc(Br)ccc1O)c1cc(Br)ccc1O,–,0.1 µM (active)
COC(=O)C(CC(C)C)NC(=O)C(N)Cc1ccccc1 (stereo not drawn) (H-Phe-Leu-OMe; configuration not given here),12.9% (inactive),–
CC(=O)NC(NC(C)=O)c1ccc(Br)cc1,-4.71% (inactive),–
CCN1C(=O)C(CC(=O)Nc2ccc(OC)cc2)N(Cc2cccs2)C1=S (stereo not drawn),–,7.08 µM (active)
CCOC(=O)c1c(C)nc2c(c1-c1ccc(OC)cc1)C(=O)CC(C)(C)C2,–,15.8 µM (active)
Cc1noc(C)c1C(=O)N1CCC[C@@]2(CCN(Cc3cc(C(F)(F)F)cc(C(F)(F)F)c3)C2)C1,15.9% (inactive),–
CCCn1c(=O)c2[nH]c(C3CCCC3)nc2n(CCC)c1=O,-16.3% (inactive),–
NC(N)=N[C@H](CCC(=O)O)C(=O)O,18.9% (inactive),–
COc1ccc(CCN2C(=O)C(O)=C(C(=O)c3ccco3)C2c2cccs2)cc1OC (stereo not drawn),–,1.41 µM (active)
NC(=NC1C2CC3CC(C2)CC1C3)Nc1ccc(I)cc1 (stereo not drawn),15.5% (inactive),–
CC(=O)OC[C@@H]1O[C@H](C/C=N\OC[C@@H](O)COCc2ccco2)C=C[C@@H]1OC(C)=O,24.5% [at 11.4 µM] (inactive),–
N#CCCn1c(=O)c(-c2ccc(F)cc2)nc2cnc(OCc3ccccc3)nc21,7.08% (inactive),–
Cc1noc(C)c1-c1cncnc1Nc1ccccc1,-0.353% [at 2.29 µM] (inactive),–
COCCn1c(=O)c(-c2ccc(Cl)cc2)nc2cnc(Oc3ccccc3)nc21,–,7.94 µM (active)
CC1CC(=O)c2cnc(N)nc2C1 (stereo not drawn),-14.6% (inactive),–
Cc1ccc(NC(=O)Cn2cnc3c(cnn3C(C)(C)C)c2=O)cc1,–,10 µM (active)
CN(C)c1ccc(-c2cc(N(C)Cc3ccco3)ncn2)cc1,-6.39% [at 2.29 µM] (inactive),–
CC(C)CO/N=C1/C[C@@H](O)[C@@H](O)[C@@H]2[C@@H]3C(=O)N([C@@H](C)c4ccccc4)C(=O)[C@H]3CC[C@H]12,-8.59% [at 11.4 µM] (inactive),–

Compound,"activity, negative = inhibition",AC50
O=C(O)CC(c1ccccc1)n1cnnn1 (stereo not drawn),-6.07% (inactive),–
C[C@@H](c1ccccc1)N1C(=O)[C@H]2[C@@H]3[C@H](O)[C@H](O)CC(=O)[C@H]3CC[C@H]2C1=O,-15.7% [at 11.4 µM] (inactive),–
COC(=O)C/C=C\[C@@H](C)[C@@H](/C=N\O[C@@H](C)CN1CCCc2nc(C)c(C)cc21)OC,-19.3% [at 11.4 µM] (inactive),–
CC1Cc2ccccc2N1C(=O)CSCC(=O)O (stereo not drawn),-1.23% (inactive),–
Cc1ccccc1-c1cc(-c2ccccc2O)on1,–,8.91 µM (active)
COc1cccc(/C=N/Nc2nc(N3CCCC3)nc(N3CCCC3)n2)c1O,–,12.6 µM (active)
O=C1/C(=C\c2ccc(Br)o2)SC(=Nc2ccccc2)N1c1ccccc1,–,0.398 µM (active)
CN(C)c1ncc2nc(CCc3ccccc3)c(=O)n(CCC#N)c2n1,–,15.8 µM (active)
CS(=O)(=O)N1CCC2(CCN(Cc3nccs3)CC2)CC1,-16.9% (inactive),–
C/C(CCN1CCc2nc(-c3ccccc3)c(-c3ccccc3)cc2C1)=N\OC[C@@H](O)[C@@H]1O[C@@H]2OC(C)(C)O[C@@H]2[C@H]1O,-8.77% [at 11.4 µM] (inactive),–
CCNC(=O)COC(=O)c1cc(=O)[nH]c2ccccc12,67.2% (inactive),–
CC(=O)N1CCN(c2nc(C)nc3sc4c(c23)CCC(C)C4)CC1 (stereo not drawn),–,14.1 µM (active)
O=C(NC1CCCCC1)C(c1cccs1)N(C(=O)C(F)(F)F)c1ccccc1 (stereo not drawn),–,1.58 µM (active)
Cc1cn([C@H]2C[C@H](O)[C@@H](COC(N)=O)O2)c(=O)[nH]c1=O,18.3% [at 11.4 µM] (inactive),–
CN(C)C(=O)c1ccc(-c2cncnc2NCc2cccnc2)cc1,8.29% [at 2.29 µM] (inactive),–
NCCSCCc1ccccc1,-27.8% [at 11.4 µM] (inactive),–
CCOC(=O)N1CCN(C(=O)c2oc3ccc(S(=O)(=O)N4CCCCC4)cc3c2C)CC1,–,10 µM (active)
C=CC[N+]1(CC#CCOC(c2ccccc2)c2ccccc2)CCOCC1,-4.98% (inactive),–
c1ccc(CNc2cc(-c3ccoc3)ncn2)cc1,-12.4% [at 2.29 µM] (inactive),–
COc1ccc(NC(=O)N2CCCC3(CCN(C(=O)c4cnccn4)CC3)C2)cc1,1.74% (inactive),–
CN(C)CCC[C@@]1(c2ccc(F)cc2)OCc2cc(C#N)ccc21,–,inactive and 3.16 µM (active)
COc1cc(OC)c2nc(C)c3c(c2c1)N(c1ccc(O)cc1)CC3,-9.41% (inactive),–
